Drawing on PubChem BioAssay AID1745853 (National Center for Advancing Translational Sciences (NCATS), 2022), this text covers activity change, negative = inhibition for 25 compounds.

Structures are written as SMILES. In all, about 25,000 compounds went through this assay and about 970 (3.9%) were called active. Roughly 8% stayed inconclusive and do not appear here. How the calls were made is not given here. Shown is part of a subset that was picked to be rich in actives.

What all share (experiment): Primary Screen for Target Class Profiling of Small Molecule Inhibitors of Methyltransferases
For assay [1], the target named is Catechol O-methyltransferase (Homo sapiens) (UniProt P21964). The settings on record: purified enzyme, MTase-Glo SAH luminescence; activity change, negative = inhibition: at 40 µM, stronger effect = lower value; outcome: 40 uM. In short, it runs like this: (§1)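 Each enzyme was reacted with SAM and its substrate, with compounds tested once at 40 uM; SAH formed was read by MTase-Glo luminescence.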

The target of assay [2] is Glycine N-methyltransferase (Homo sapiens) (UniProt Q14749). The settings on record: purified enzyme, MTase-Glo SAH luminescence; measured here: GNMT inhibition; at 40 µM; stronger effect = lower value. In a few lines:
as §1

Assay [3] deals with Guanidinoacetate N-methyltransferase (Homo sapiens) (UniProt Q14353). Conditions: purified enzyme, MTase-Glo SAH luminescence; measured here: GAMT inhibition; at 40 µM; stronger effect = lower value. In a few lines: as §1
In assay [4] the target is Histamine N-methyltransferase (Homo sapiens) (UniProt P50135). Conditions: purified enzyme, MTase-Glo SAH luminescence; measured here: HNMT inhibition; at 40 µM; stronger effect = lower value. In a few lines: as §1
The target in assay [5] is Nicotinamide N-methyltransferase (Homo sapiens) (UniProt P40261). The settings on record: purified enzyme, MTase-Glo SAH luminescence; measured here: NNMT inhibition; at 40 µM; stronger effect = lower value. In a few lines: as §1
In assay [6] the target is Phenylethanolamine N-methyltransferase (Homo sapiens) (UniProt P11086). The settings on record: purified enzyme, MTase-Glo SAH luminescence; measured here: PNMT inhibition; at 40 µM; stronger effect = lower value. In short, it runs like this: as §1
On the % scale 0 is the no-effect control and ±100 the full control effect.

Catechol O-methyltransferase (Homo sapiens), sequence (P21964 whole entry, looked up): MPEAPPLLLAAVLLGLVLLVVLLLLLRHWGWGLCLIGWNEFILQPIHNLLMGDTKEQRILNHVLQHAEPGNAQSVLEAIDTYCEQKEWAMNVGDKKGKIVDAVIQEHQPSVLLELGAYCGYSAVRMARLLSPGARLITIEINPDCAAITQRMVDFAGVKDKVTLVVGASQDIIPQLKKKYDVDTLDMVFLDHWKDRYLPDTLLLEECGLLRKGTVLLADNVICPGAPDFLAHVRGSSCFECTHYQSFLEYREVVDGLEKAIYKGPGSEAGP
Phenylethanolamine N-methyltransferase (Homo sapiens), sequence (P11086 whole entry, looked up): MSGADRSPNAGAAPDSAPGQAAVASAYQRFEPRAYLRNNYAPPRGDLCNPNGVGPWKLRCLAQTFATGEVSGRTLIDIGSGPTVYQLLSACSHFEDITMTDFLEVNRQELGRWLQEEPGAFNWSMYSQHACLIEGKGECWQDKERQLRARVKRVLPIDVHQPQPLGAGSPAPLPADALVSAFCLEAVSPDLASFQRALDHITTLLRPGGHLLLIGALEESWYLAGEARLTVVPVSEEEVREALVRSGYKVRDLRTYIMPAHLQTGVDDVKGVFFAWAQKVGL
Nicotinamide N-methyltransferase (Homo sapiens), sequence (P40261 whole entry, looked up): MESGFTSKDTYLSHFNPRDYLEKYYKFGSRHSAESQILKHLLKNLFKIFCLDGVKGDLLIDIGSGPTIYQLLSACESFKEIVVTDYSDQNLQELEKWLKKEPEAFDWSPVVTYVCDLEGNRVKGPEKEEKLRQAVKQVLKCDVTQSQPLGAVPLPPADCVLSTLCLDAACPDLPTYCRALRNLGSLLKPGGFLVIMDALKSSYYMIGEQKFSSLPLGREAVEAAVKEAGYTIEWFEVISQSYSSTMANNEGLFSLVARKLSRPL
Histamine N-methyltransferase (Homo sapiens), sequence (P50135 whole entry, looked up): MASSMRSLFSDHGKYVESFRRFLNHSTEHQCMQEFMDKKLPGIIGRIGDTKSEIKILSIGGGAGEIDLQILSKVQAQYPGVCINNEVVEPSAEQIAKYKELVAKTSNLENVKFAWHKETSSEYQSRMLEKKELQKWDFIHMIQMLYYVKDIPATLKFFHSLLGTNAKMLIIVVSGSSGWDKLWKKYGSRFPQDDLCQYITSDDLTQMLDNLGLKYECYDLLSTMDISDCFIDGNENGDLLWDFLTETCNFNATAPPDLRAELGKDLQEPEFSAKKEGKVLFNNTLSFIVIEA
Glycine N-methyltransferase (Homo sapiens), sequence (Q14749 whole entry, looked up): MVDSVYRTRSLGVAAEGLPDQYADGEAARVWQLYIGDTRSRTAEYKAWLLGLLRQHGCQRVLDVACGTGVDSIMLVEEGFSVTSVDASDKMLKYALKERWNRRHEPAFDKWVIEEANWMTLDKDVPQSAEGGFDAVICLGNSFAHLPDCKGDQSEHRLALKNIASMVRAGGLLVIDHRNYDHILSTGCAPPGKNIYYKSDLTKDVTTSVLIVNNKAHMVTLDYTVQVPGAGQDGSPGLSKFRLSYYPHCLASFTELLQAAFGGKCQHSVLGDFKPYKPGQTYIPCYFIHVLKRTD

Regarding `Cn1c(=O)c2ccc(C(=O)NC3CCCCC3)cc2n2c(SCc3cccc(Cl)c3)nnc12`, the activity change, negative = inhibition in assay [1] is 2.97% (inactive); in assay [2] it was 2.72%; in assay [3], 0.691%; in assay [4] it was 2.66%; in assay [5], 1.84%; in assay [6] it was 5.9%.

As to `CCCS(=O)(=O)N1CCCC(Cn2c(C)nc3cccnc32)C1` (stereo not given), the activity change, negative = inhibition was -1.28% (active) in assay [1]; -90.9% in assay [2]; -3.03% in assay [3]; -2.37% in assay [4]; -5.85% in assay [5]; -1.53% in assay [6].

With `CC1CCN(S(=O)(=O)c2ccc3c(ccn3CCC(=O)N3CCN(c4ccccn4)CC3)c2)CC1`, the activity change, negative = inhibition was -2.75% (inactive) in assay [1]; -6.24% in assay [2]; -4.09% in assay [3]; -2.6% in assay [4]; -7.95% in assay [5]; -2.86% in assay [6].

Regarding `CC1(C(=O)NC2CCCCC2)Cn2c(nc3ccccc32)C(=O)N1CCCc1ccccc1` (stereo not given), the activity change, negative = inhibition in assay [1] was -0.028% (inactive); in assay [2], -0.457%; in assay [3], 2.95%; in assay [4], -0.222%; in assay [5], 2.79%; in assay [6] it was -1.29%.

With `COC(=O)CCc1cc2ccoc2c(OC)c1O[C@@H]1O[C@H](CO)[C@@H](O)[C@H](O)[C@H]1O`, the activity change, negative = inhibition is 2.02% (inactive) in assay [1]; 2.54% in assay [2]; 4.92% in assay [3]; 10.2% in assay [4]; -6.92% in assay [5]; 6.11% in assay [6].

In the case of `Cc1ccccc1CN1C(=O)c2cc(-c3cccs3)nn2CC1(C)C(=O)NC1CCCCC1` (stereo not given), the activity change, negative = inhibition was 0.113% (inactive) in assay [1]; -0.305% in assay [2]; 0% in assay [3]; 0.259% in assay [4]; 3.22% in assay [5]; -1.18% in assay [6].

`O=C(NCc1ccc2c(c1)OCO2)c1sc(=S)n2c1[nH]c(=O)c1ccccc12`: the activity change, negative = inhibition in assay [1] is -20.2% (active); in assay [2], -52.7%; in assay [3], 0%; in assay [4], -2.67%; in assay [5] it was -35.9%; in assay [6] it was -28.2%.

With `O=C(CCc1nnc2ccc(NCCCN3CCCC3=O)nn12)NCc1ccccc1Cl`, the activity change, negative = inhibition was 10.2% (inactive) in assay [1]; 1.96% in assay [2]; 2.26% in assay [3]; 10.9% in assay [4]; 1.3% in assay [5]; 9.12% in assay [6].

`CC(C)CCn1c(=O)c2ccc(C(=O)NC(C)C)cc2n2c(=O)n(CC(=O)Nc3ccccc3)nc12`: the activity change, negative = inhibition is 3.2% (inactive) in assay [1]; 2.47% in assay [2]; 0% in assay [3]; -0.014% in assay [4]; 2.58% in assay [5]; 3.82% in assay [6].

Take `CC1(C)[C@H](Cc2cc(-c3ccccc3)on2)C[C@@H]1NCC1CC1`: the activity change, negative = inhibition in assay [1] was -5.01% (active); in assay [2] it was -5.31%; in assay [3], -6%; in assay [4], -40.7%; in assay [5] it was -19.5%; in assay [6] it was -50.1%.

`CCOc1ccccc1CN1CCC(Cc2nc(-c3cccnc3)n[nH]2)C1` (stereo not given): the activity change, negative = inhibition in assay [1] was -5.67% (active); in assay [2], -4.21%; in assay [3] it was -1.54%; in assay [4] it was -56.9%; in assay [5], -49.4%; in assay [6] it was -12.9%.

With `COC(=O)C(C)C1CCC2(C)C(=O)C=CC(C)(O)C2C1O` (stereo not given), the activity change, negative = inhibition is -21.2% (inactive) in assay [1]; 0.317% in assay [2]; 3.5% in assay [3]; 4.59% in assay [4]; -8.83% in assay [5]; 5.47% in assay [6].

Consider `CN(CC(=O)N1CCC2(CCNCC2)CC1)Cc1cccnc1`, for which the activity change, negative = inhibition is -5.94% (inactive) in assay [1]; -3.63% in assay [2]; -4.3% in assay [3]; -5.87% in assay [4]; -4.19% in assay [5]; -3.85% in assay [6].

For `Cc1ccc(Cn2c(=O)c3ccc(C(=O)NC(C)C)cc3n3c(=O)n(Cc4cccc(F)c4)nc23)cc1`, the activity change, negative = inhibition was 6.38% (inactive) in assay [1]; 4.35% in assay [2]; 1.49% in assay [3]; 7.79% in assay [4]; 5.05% in assay [5]; 6.91% in assay [6].

Consider `CC(C)Cn1c(=O)c2ccccc2n2c(CCC(=O)N3CCN(c4cccc(Cl)c4)CC3)nnc12`, for which the activity change, negative = inhibition in assay [1] was -9.54% (active); in assay [2] it was -27.4%; in assay [3] it was -4.12%; in assay [4], -10.4%; in assay [5], -53.7%; in assay [6], -12.4%.

Regarding `O=C(C1CC1)N1CCn2c(nn(-c3ccc(F)cc3)c2=O)C1`, the activity change, negative = inhibition in assay [1] was -5% (inactive); in assay [2], -3.41%; in assay [3], -8.31%; in assay [4], -2.04%; in assay [5], -9.2%; in assay [6], -5.36%.

With `CCCN1C(=O)c2cc(C(=O)NCc3cc(Br)ccc3OC)nn2CC1(C)C(=O)NC1CCCC1` (stereo not given), the activity change, negative = inhibition in assay [1] is -2.6% (inactive); in assay [2] it was -4.66%; in assay [3], -1.16%; in assay [4] it was -1.31%; in assay [5] it was -2.91%; in assay [6], -4.59%.

Regarding `CCN(CC)CCCCNc1ncc2cc(-c3c(Cl)cccc3Cl)c(NC(=O)NC(C)(C)C)nc2n1`, the activity change, negative = inhibition in assay [1] is -1.2% (active); in assay [2] it was -7.18%; in assay [3], 10.6%; in assay [4] it was -54.9%; in assay [5], -20.4%; in assay [6] it was 0.23%.

Regarding `CC(=O)c1ccc2c(c1)[C@H](NC(=O)c1ccc(F)c(Cl)c1)[C@H](O)C(C)(C)O2`, the activity change, negative = inhibition in assay [1] was -7.4% (inactive); in assay [2] it was -1.85%; in assay [3] it was -7.24%; in assay [4], -2.99%; in assay [5] it was -18.7%; in assay [6], -13.1%.

Take `CC(C)CCNC(=O)c1ccc2c(=O)nc3c(-c4ccc(Cl)cc4)n[nH]n3c2c1`: the activity change, negative = inhibition in assay [1] is -1.51% (inactive); in assay [2] it was -1.88%; in assay [3], 4.17%; in assay [4] it was -4.65%; in assay [5], 0.687%; in assay [6], -0.404%.

For the compound `Cn1c(=O)n(C)c2cc(Nc3nc4ccccc4nc3NS(=O)(=O)c3ccc(Cl)cc3)ccc21`, the activity change, negative = inhibition in assay [1] is 3.8% (inactive); in assay [2] it was 7.68%; in assay [3] it was -3.35%; in assay [4], -4.47%; in assay [5] it was 0.13%; in assay [6] it was -6.48%.

As for `CCOC(=O)c1ccc(N2C(=O)CSc3c(c4ccccc4n3C)C2C(=O)NCc2ccccc2)cc1` (stereo not given), the activity change, negative = inhibition in assay [1] was 8.93% (inactive); in assay [2], 13.6%; in assay [3], 0.807%; in assay [4] it was 10.5%; in assay [5], 10.6%; in assay [6] it was 10.2%.

On to `CCC1CCCCN1C(=O)Cn1c(=O)oc2cc(S(=O)(=O)N3CCCC3)ccc21` (stereo not given), for which the activity change, negative = inhibition was 1.3% (inactive) in assay [1]; -2.17% in assay [2]; 1.65% in assay [3]; -2.01% in assay [4]; 0.211% in assay [5]; -0.075% in assay [6].

`COc1ccccc1CNC(=O)c1nn(CC2CC2)c2c1CNCC2`: the activity change, negative = inhibition in assay [1] was -8.87% (inactive); in assay [2], -6.08%; in assay [3], -7.04%; in assay [4], -9.87%; in assay [5] it was -14.1%; in assay [6], -12.2%.

In the case of `O=C(Nc1ccc2ncnc(N3CCCCC3)c2c1)C1CCCCC1`, the activity change, negative = inhibition in assay [1] is -91.5% (active); in assay [2], -90.3%; in assay [3], -88.7%; in assay [4] it was -91.6%; in assay [5], -92.3%; in assay [6], -90.6%.
